Measured values taken from PubChem BioAssay AID1224921 (Broad Institute, 2016).
Among all 1,400 compounds or so, about 350 (25%) were called active. Another 2% or so got no clear call; they are omitted. The rule behind the calls is not given here. Not all results are given here. Results with a measured potency or affinity are listed apart.

Experiment: inhibitors of Clostridioides difficile proliferation – 4-point retest, confirmation (AID 1224921);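 note: plate controls were DMSO wells for no effect and levofloxacin 16 µg/mL wells for full effect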
Conditions: Clostridioides difficile clinical isolate growth, OD600, 24 h, active compounds read low; at 30 µM unless noted

Max activity, inactive:
CCC(=O)Nc1ccc2c(c1)C(=O)N(C)C[C@@H](OC)[C@@H](C)CN(Cc1cncnc1)[C@@H](C)CO2 -7.99% [at 0.5 µM], C[C@@H]1CN([C@@H](C)CO)C(=O)Cc2cc(NS(C)(=O)=O)ccc2O[C@@H]1CN(C)Cc1ccc(Oc2ccccc2)cc1 36.1% [at 35 µM], C[C@H](CO)N1C[C@H](C)[C@@H](CN(C)Cc2ccncc2)Oc2cc(-c3ccccc3)ccc2S1(=O)=O 23.5%, C[C@@H]1CCCCO[C@H](CN(C)CC2CCCCC2)[C@H](C)CN([C@@H](C)CO)C(=O)c2cc(NC(=O)Nc3ccccc3)ccc2O1 9.95%, C[C@@H]1CCCCO[C@H](CN(C)CC2CCCCC2)[C@H](C)CN([C@@H](C)CO)C(=O)c2cc(NC(=O)Nc3ccc(F)cc3)ccc2O1 11.6%, CO[C@H]1O[C@H](CO)[C@@H](OC(=O)Nc2ccccc2)[C@H](OC(=O)Nc2ccc3c(c2)OCO3)[C@H]1OC(=O)Nc1ccc2c(c1)OCO2 -7.27% [at 1.95 µM], Cc1ccccc1S(=O)(=O)NCC[C@H]1CC[C@H](NC(=O)Nc2cccc(Cl)c2)[C@@H](CO)O1 13.2%, CO[C@@H]1CN(C)C(=O)c2cc(NC(C)=O)ccc2OC[C@H](C)N(Cc2nccs2)C[C@@H]1C 24.6%, N#C[C@H]1[C@@H](c2ccc(-c3ccc(F)cc3)cc2)[C@H](CO)N1C(=O)Cc1ccccc1 29.3% [at 8 µM], CC(C)C#Cc1ccc([C@@H]2[C@@H](CO)N(C(=O)c3cccc(F)c3)[C@H]2C#N)cc1 15.2%, CC(C)NC(=O)N1[C@H](C#N)[C@@H](c2ccc(-c3ccc(F)cc3)cc2)[C@@H]1CO 21.4% [at 8 µM], N#C[C@@H]1[C@@H](c2ccc(C#Cc3ccc(F)cc3)cc2)[C@H](CO)N1C(=O)C1CCC1 35.7%, CO[C@H]1O[C@H](CO)[C@@H](OC(=O)c2ccc(Br)cc2)[C@H](OC(=O)c2cc3ccccc3[nH]2)[C@H]1OC(=O)c1cc2ccccc2[nH]1 39.8%, CC(C)CC#Cc1ccc2c(c1)O[C@H](CN(C)Cc1ccncc1)[C@H](C)CN([C@@H](C)CO)S2(=O)=O 25.7%, C[C@@H]1CN([C@@H](C)CO)S(=O)(=O)c2ccc(C#CC3(O)CCCC3)cc2O[C@@H]1CN(C)C(=O)Nc1cccc(F)c1 40.2%, CO[C@H]1CN(C)C(=O)c2cc(NS(=O)(=O)c3cn(C)cn3)ccc2OC[C@H](C)N(C)C[C@@H]1C -7.09% [at 0.5 µM]
